Drawing on PubChem BioAssay (NCI), this text covers growth for 13 molecules.

Compounds without any hit were thinned out: in the full panel of roughly 83,000, 20% have a hit.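 In brief: 96-well plates, 48 h treatment, single concentration, percent growth endpoint.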 Values without a mark were called inactive. Calls of active or inactive are those of the source. Rule for the calls: active = growth percent below 10; inactive = the rest.

Some test systems named below: HCT-15 colon; HT29 colon; SNB-75 CNS; SNB-19 CNS; U251 CNS; PC-3 prostate; SK-MEL-5 melanoma; UACC-62 melanoma; LOX IMVI melanoma; SK-MEL-28 melanoma.
Test in all cases: NCI-60 one-dose screen, 48 h (100 = growth as untreated, 0 = no growth, -100 = all killed)
What all share (details): 10 µM unless noted

Consider `CN1C(=O)N(C)C2C1NN=c1s/c(=C\c3ccccc3)c(=O)n12` (stereo not given), for which the growth in the assay on HCT-15 colon was 27.1%; with HT29 colon, 77.8%; in the assay on SNB-75 CNS, 11.5%; in the assay on SNB-19 CNS, 45.4%; in the assay with U251 CNS, 42.1%; in the assay with PC-3 prostate, 28.2%. In addition, the growth is 41% in the assay on SK-MEL-5 melanoma, 42.2% in the assay on UACC-62 melanoma, 44.6% in the assay with LOX IMVI melanoma and 63.2% in the assay with SK-MEL-28 melanoma.
With `CCc1ccccc1NC(=O)/C(C#N)=C/c1ccc(OC)cc1`, the growth in the assay on HCT-15 colon was 101%; in the assay on HT29 colon, 100%; in the assay with SNB-75 CNS, 99.3%; in the assay with SNB-19 CNS, 111%; with U251 CNS it was 106%; in the assay on PC-3 prostate, 81.1%. The growth with SK-MEL-5 melanoma is 96.3%; in the assay with UACC-62 melanoma, 81.6%; in the assay with LOX IMVI melanoma it was 102%; with SK-MEL-28 melanoma, 92.9%.
Regarding `O=c1c2cc(F)ccc2sc2c(NCCN3CCCCC3)nc3ccccc3c12`, the growth in the assay on HCT-15 colon is 13.7%; in the assay on HT29 colon, 10.7%; in the assay on SNB-75 CNS, 37.3%; in the assay on SNB-19 CNS it was 66.6%; in the assay with U251 CNS it was 40.1%; in the assay with PC-3 prostate, 53.1%. Also, the growth was 70.1% in the assay on SK-MEL-5 melanoma, 36.7% in the assay on UACC-62 melanoma, -62.8% (active) in the assay on LOX IMVI melanoma and -14.9% (active) in the assay with SK-MEL-28 melanoma.
Regarding `N#C/C(=C\c1ccc(Br)cc1)n1nnc2cc(F)c(F)cc21`, the growth with HCT-15 colon was 11.1%; with HT29 colon, 13.2%; in the assay with SNB-75 CNS, 12.8%; with SNB-19 CNS it was 50.5%; in the assay on U251 CNS it was 30%; with PC-3 prostate, 31.2%. In addition, the growth in the assay with SK-MEL-5 melanoma is 44.8%; in the assay on UACC-62 melanoma, 13.3%; in the assay on LOX IMVI melanoma, -49.1% (active); in the assay with SK-MEL-28 melanoma, 42.8%.
On to `O=[N+]([O-])c1ccc(-c2cc(-c3ccc(Nc4nc(Nc5ccc(Cl)cc5)nc(Nc5ccc(Cl)cc5)n4)cc3)no2)cc1`, for which the growth in the assay on HCT-15 colon was 89.9%; in the assay on HT29 colon it was 16.5%; with SNB-75 CNS, 16.9%; with SNB-19 CNS, 98.2%; in the assay with U251 CNS it was 91.9%; in the assay with PC-3 prostate, 74.1%. Further, the growth was 79.5% with SK-MEL-5 melanoma, 95.7% in the assay with UACC-62 melanoma, 84.4% in the assay on LOX IMVI melanoma and 40.5% with SK-MEL-28 melanoma.
For `Cn1c(-c2c(N)n(Cc3cccnc3)c3nc(C#N)c(C#N)nc23)nc2ccccc21`, the growth with HCT-15 colon was 94.5%; with HT29 colon, 92.1%; with SNB-75 CNS, 96.6%; in the assay on SNB-19 CNS, 103%; with U251 CNS it was 94.3%; in the assay on PC-3 prostate it was 66%. Further, the growth is 89.2% with SK-MEL-5 melanoma, 89.8% in the assay on UACC-62 melanoma, 97.4% in the assay on LOX IMVI melanoma and 113% in the assay with SK-MEL-28 melanoma.
For `COc1ccc(-c2nc(SCCC(C)C)nc(N/N=C\c3cccc(Cl)c3)c2C#N)cc1`, the growth in the assay with HCT-15 colon is 82.2%; in the assay with HT29 colon, 83.2%; in the assay on SNB-75 CNS, 4.61% (active); in the assay on SNB-19 CNS it was 76.2%; in the assay on U251 CNS it was 29.1%; in the assay with PC-3 prostate, 83.7%. For the same molecule, the growth is 96% in the assay on SK-MEL-5 melanoma, 89.6% with UACC-62 melanoma, 70.9% with LOX IMVI melanoma and 112% in the assay with SK-MEL-28 melanoma.
As for `Cc1ccc(NS(=O)(=O)c2ccc3c(c2)C(=O)CC(c2ccc(C(=O)C(C)C)cc2)N3)cc1C` (stereo not given), the growth is 57% with HCT-15 colon; 91.3% in the assay on HT29 colon; 55.7% with SNB-75 CNS; 68.2% with SNB-19 CNS; 68% with U251 CNS; 46% in the assay with PC-3 prostate. The growth with SK-MEL-5 melanoma was -10.4% (active); with UACC-62 melanoma, 52.8%; in the assay on LOX IMVI melanoma it was 55.6%; in the assay on SK-MEL-28 melanoma it was 77%.
In the case of `O=c1oc2ccccc2c(Cl)c1Cl`, the growth was 38.9% with HCT-15 colon; 105% with HT29 colon; 82.4% with SNB-75 CNS; 91.7% in the assay with SNB-19 CNS; 49.1% with U251 CNS; 101% with PC-3 prostate. Further, the growth was 46.1% with SK-MEL-5 melanoma, 74.7% with UACC-62 melanoma, 10.5% in the assay with LOX IMVI melanoma and 72.4% in the assay with SK-MEL-28 melanoma.
With `Clc1ccc(-c2c3ccc(=[N+]4CCCCC4)cc-3oc3cc(N4CCCCC4)ccc23)cc1`, the growth was -77.1% (active) with HCT-15 colon; -82.3% (active) in the assay with HT29 colon; -70.1% (active) with SNB-75 CNS; -90% (active) in the assay on SNB-19 CNS; -79.6% (active) in the assay on U251 CNS; -71.2% (active) in the assay with PC-3 prostate. The growth is -95.4% (active) in the assay with SK-MEL-5 melanoma, -87.1% (active) with UACC-62 melanoma, -70.2% (active) in the assay on LOX IMVI melanoma and -91.4% (active) in the assay with SK-MEL-28 melanoma.
On to `CCN(CC)CCn1nc2c3c(cccc3c1=O)-c1ccccc1-2`, for which the growth in the assay with HCT-15 colon was 17.1%; in the assay on HT29 colon, 15.6%; in the assay on SNB-75 CNS it was 50.9%; in the assay with SNB-19 CNS, 26%; with U251 CNS, 6.95% (active); in the assay on PC-3 prostate, 26.6%. Further, the growth is -20% (active) with SK-MEL-5 melanoma, 5.94% (active) in the assay with UACC-62 melanoma, -3.44% (active) with LOX IMVI melanoma and 37.1% in the assay with SK-MEL-28 melanoma.
Regarding `Cc1cc(O)c(C2=NN(c3ccc(S(N)(=O)=O)cc3)C(c3ccccc3Cl)C2)cc1Cl` (stereo not given), the growth in the assay on HCT-15 colon is 34.8%; in the assay with HT29 colon, 0.516% (active); in the assay with SNB-75 CNS, 41.7%; in the assay on SNB-19 CNS it was 58.1%; in the assay with U251 CNS it was 7.79% (active); with PC-3 prostate it was 10.9%. Further, the growth was 36.5% in the assay with SK-MEL-5 melanoma, 45.1% with UACC-62 melanoma, -83.7% (active) with LOX IMVI melanoma and 63.2% with SK-MEL-28 melanoma.
`Cc1ccc(C(=O)COc2cccc(/C=C3\Oc4ccccc4C3=O)c2)cc1`: the growth in the assay on HCT-15 colon was 105%; with HT29 colon, 114%; with SNB-75 CNS it was 104%; with SNB-19 CNS, 99.4%; with U251 CNS, 99.7%; in the assay with PC-3 prostate it was 101%. Also, the growth in the assay with SK-MEL-5 melanoma was 123%; with UACC-62 melanoma, 73.2%; in the assay with LOX IMVI melanoma, 104%; in the assay with SK-MEL-28 melanoma, 135%.
